Screens from PubChem.
LASV entry inh – qHTS for Inhibitors of binding or entry into cells for Lassa Virus; Lassa virus pseudotype entry inhibition, cell reporter; Potency, µM (series often up to 37.9 µM), for inactives: at the top dose activity change, negative = inhibition, hits mostly inhibitors; 300,000 compounds, 1.2% hits; AID 540256, 2011; calls by dose curve; tested in HEK293 cells; note: potency is the fitted concentration of half-maximal effect; % is set by controls: 0 for no effect and ±100 for the full control effect; nearly all actives have a fitted effect of over 50% in size
FMDV antiviral – High Throughput Screening for Foot and Mouth Disease Virus Antivirals. FMDV antiviral cell-based qHTS. AID 1159524, 2015. 410,000 compounds, 1.2% hits. Potency, µM (series often up to 57.9 µM), without a hit: at the highest dose activity change, negative = inhibition, actives largely listed as inhibitors; calls by dose curve; tested in HEK293T cells; note: read-out not given here; potency is the fitted concentration of half-maximal effect; % is set by controls: 0 for no effect and ±100 for the full control effect; nearly all actives have a fitted effect of over 45% in size
Marburg entry inh – qHTS for inhibitors of binding or entry into cells for Marburg Virus; AID 540276, 2011; Marburg virus pseudotyped entry inhibition, cell reporter; Potency, µM (top dose mostly 37.8 µM), for the others: at the top dose activity change, negative = inhibition, actives largely listed as inhibitors; 300,000 compounds, 1.8% hits; calls by dose curve; tested in HEK293 cells; note: potency is the fitted concentration of half-maximal effect; % is set by controls: 0 for no effect and ±100 for the full control effect
HCV inh – qHTS Assay for Inhibitors of Hepatitis C Virus (HCV); Huh7.5.1 HCVcc-Cre infection, luciferase reporter, 44 h; Potency, µM (highest dose often 41.8 µM), for the others: at the top dose activity change, negative = inhibition, usual class: inhibitors; 340,000 compounds, 3.4% hits; active = well fitted inhibition curve with a large enough effect; inconclusive = small, poorly fitted or top-dose-only effect, or another doubt; inactive = no such curve, though single readings can be large or run the other way; note: potency is the fitted concentration of half-maximal effect; % is set by controls: 0 for no effect and ±100 for the full control effect
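A cell-based infection assay in which seeded cells (1,000 per well) receive test compound after 4 h, are inoculated with HCVcc-Cre at approximately 0.5 moi, and are incubated 44 h before luminescence detection.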
SARS PLpro yeast – qHTS of Yeast-based Assay for SARS-CoV PLP. Potency, µM (doses to about 32.9 µM), without a hit: at the top dose activity, positive = growth rescue, usual class: activators. S. cerevisiae expressing SARS-CoV PLpro, growth rescue. AID 485353, 2010. 330,000 compounds, 0.19% hits; calls by dose curve; note: potency is the fitted concentration of half-maximal effect; 0% is about no effect; nearly all actives have a fitted effect of over 55% in size
HCMV inh – qHTS Assay for inhibitors of the human cytomegalovirus (HCMV). 410,000 compounds, 4.5% hits. AID 1259415, 2018. activity change, negative = inhibition, % at 57.5 µM. HFF cells, HCMV-luciferase reporter, 72 h; active compounds read low; in the data active = activity change below about -60%; inconclusive = no clear call, values can overlap the other calls; inactive = above about -39%; note: % is set by controls: 0 for no effect and ±100 for the full control effect
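After 16 h attachment at 37C, HFF cells received test compound and HCMV-luciferase (1 PFU/cell); reporter luminescence read 72 h later, data normalized against buffer-only and known inhibitor Salinomycin.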
Numbers without * were called inactive; ? = inconclusive; · = not tested or not shown; [ ] = another dose, or the depositor's remark. Shown are actives, neighbours in structure and some others; about 8% of the full set was active somewhere.

SMILES	LASV entry inh	FMDV antiviral	Marburg entry inh	HCV inh	SARS PLpro yeast	HCMV inh
O=C(Cn1c2[n+](c3ccc(C(F)(F)F)cc31)CCCCC2)Nc1ccccc1	-10.5%	2.3%	-7.0%	?	8.6%	-16.9
Cc1cccc(-c2nc(CN3CCCC(C(=O)NC4CCCCCC4)C3)c(C)o2)c1 (stereo not given)	?	?	?	?	0.9%	27.3
CC1=C(C(=O)N2CCCCCC2)CC(CC(=O)NCCc2ccccn2)C(=O)N1CCCN1CCCC1=O (stereo not given)	·	·	·	·	·	-84.1*
CCC(=NCCc1c[nH]c2ccccc12)c1c(O)n(C)c(=O)n(C)c1=O	?	15.8µM*	?	4.47µM*	18.5%	-75.1*
COc1ccc(Nc2cc(C)nc3nc(C)nn23)cc1Cl	·	?	·	1.8%	-4.8%	19.5
C[C@@H]1[C@@H](c2ccccc2)Nc2ccc(Br)cc2[C@H]1NC(=O)OCc1ccccc1	·	·	·	·	·	-33.5
CCc1ccc(NC(=O)N(Cc2ccc(C)cc2)Cc2cccn2-c2nnc(N3CCCC3=O)s2)cc1	·	20.5%	?	·	·	-7.0
CN(c1cccc(Cl)c1)S(=O)(=O)c1cccc(C(=O)Nc2ccc3c(c2)CCC3)c1	?	-11.0%	2.24µM*	6.31µM*	12.8%	-87.2*
CC1CCc2c(sc3nc(C4CC4)nc(N4CCN(C(=O)c5ccco5)CC4)c23)C1 (stereo not given)	?	25.1µM*	?	4.47µM*	·	-85.8*
O=c1[nH]c(/C(Cl)=C/c2cc(Cl)ccc2O)nc2cc(Cl)ccc12	-1.5%	?	21.3%	-23.1%	-17.6%	-70.1*
Cc1cc2oc3c(c(=O)c2cc1C)C(c1ccc(C(C)C)cc1)N(c1nc(C)c(C)s1)C3=O (stereo not given)	1.0%[46.1 µM]	1.5%	3.3%[46.1 µM]	·	·	-0.9
Cc1c(C)n(CCc2ccccc2)c2ncnc(NCCO)c12	·	45.4%	·	-25.5%	0.1%	100.4
O=c1cc(O)c2sc(Nc3ccc(F)cc3)nc2[nH]1	?	-3.7%	-7.8%	34.2%	-4.1%	-92.4*
CCc1cccc(NC(=O)Cn2c3[n+](c4ccc(C(F)(F)F)cc42)CCCCC3)c1	3.1%	-15.3%	17.1%	?	-13.1%	-64.0*
Cn1c2c(c(=O)n(C)c1=O)C(c1cccc(O)c1)CC(=O)N2 (stereo not given)	2.7%[46.1 µM]	6.2%	1.8%[46.1 µM]	·	·	7.2
CCOc1ccc(NC(=O)CN2CCN(c3ccc(Cl)cc3)CC2)cc1	?	-28.7%	·	·	·	-1.6
Fc1cnc(Cl)nc1N1CCN(c2ccccc2)CC1	-25.2%	-9.9%	-6.4%[46.1 µM]	-0.7%	0.9%	-9.4
O=C(N/N=C/c1cccs1)c1cc(C2CC2)nc2ccccc12	-26.2%	-9.4%	?	?	-19.6%	-21.9
COc1ccc(-c2csc(NC(=O)CN3C(=O)C4CCCCC4C3=O)n2)cc1OC (stereo not given)	1.3%	?	15.5%	?	18.9%	-4.7
CCN1C(=O)/C(=C/c2ccc(N3CCCC3)cc2)NC1=S	-11.8%	-24.5%	?	?	-11.3%	-64.6*
COc1ccc2c(c1)Cc1sc(NC(=O)c3ccccc3)nc1-2	-22.8%	6.4%	-12.5%[46.1 µM]	?	-11.5%	9.8
O=S(=O)(NCCNc1ncc(C(F)(F)F)cc1Cl)C(F)(F)F	-3.6%	-6.0%	?	?	-5.6%	-71.5*
CCCn1cc(SCC(=O)NCc2ccc3c(c2)OCO3)c2ccccc21	·	7.6%	·	?	-5.5%	-1.1
COc1ccc(-c2cc(C(F)(F)F)nc(N3CCOCC3)n2)cc1OC	-7.5%	0.0%	-26.7%	3.16µM*	-1.6%	4.2
Nc1c(C(=O)c2ccc(F)cc2)sc(Nc2ccccc2F)c1S(=O)(=O)c1ccc(Br)cc1	-46.0%[46.1 µM]	-17.8%	·	·	·	-70.7*
SMILES	LASV entry inh	FMDV antiviral	Marburg entry inh	HCV inh	SARS PLpro yeast	HCMV inh
O=C(Cc1csc(NC(=O)Nc2ccc(Cl)cc2)n1)NCc1ccccn1	-17.0%	-20.7%	-15.9%	?	-1.3%	-8.1
C=CCNC(=S)N/N=C/c1cn(-c2ccccc2)nc1-c1ccc(OC)cc1	5.3%	-18.6%	30.5%	-13.4%	22.1%	?
Cc1ccc(C)c(NC(=O)Cn2cc(C(=O)c3cccs3)c3ccccc32)c1	?	?	?	·	·	-26.9
O=C(COc1ccc(F)cc1)Nc1ccc2nc(SCC(=O)N3CCCC3)sc2c1	22.3%[46.1 µM]	?	2.1%[46.1 µM]	·	·	-20.6
CC(C)C(=O)Nc1ccc(C(=O)Nc2nnc(C(C)(C)C)s2)cc1	11.8%[46.1 µM]	-10.5%	-2.4%[46.1 µM]	-12.7%	0.4%	?
Fc1cccc(CNc2ncnc3cc(Cl)ccc23)c1F	·	?	·	7.08µM*	-2.5%	?
CC(=O)c1ccc(NC(=O)Cn2c(=O)oc3cc(S(=O)(=O)N4CCCCC4)ccc32)cc1	·	3.4%	29.9%[46.1 µM]	·	·	5.5
CCN1C(=O)CS/C1=N\S(=O)(=O)c1ccc(Cl)cc1	-4.9%	-15.0%	0.0%[46.1 µM]	15.7%	-1.7%	3.9
FC(F)Oc1ccc(-c2csc(=Nc3cccnc3)n2CC2CCCO2)cc1 (stereo not given)	?	8.91µM*	?	11.2µM*	-4.2%	-76.5*
O=C(Cn1cnc([N+](=O)[O-])c1)Nc1cc(Oc2ccc(Cl)cc2Cl)cc([N+](=O)[O-])c1	?	-10.0%	?	6.31µM*	24.2%	-73.2*
COc1ccc(-c2c[n+]3c(n2-c2ccc(C)cc2)CCCCC3)cc1	5.01µM*	?	7.08µM*	?	-0.8%	-97.4*
O=C1c2ccc(Oc3cccc([N+](=O)[O-])c3)cc2C(=O)N1c1ccccn1	·	-6.5%	·	0.2%	-0.5%	-23.2
COc1ccc(-c2nn(-c3ccccc3)cc2/C=N/Nc2cccc(C(=O)O)c2)cc1	-20.7%	49.2%	-14.0%	-32.5%	-3.7%	-61.0*
CCOCCCNC(=O)c1cc(Sc2ccc(F)cc2)nc2ccccc12	?	-17.1%	?	4.7%	-12.4%	-62.0*
C[C@@H]1COC(=O)[C@H](NC(=O)OCC2c3ccccc3-c3ccccc32)C/C=C\C[C@@H](CC(=O)N[C@H](CO)Cc2ccccc2)C(=O)N1	·	-2.6%	·	?	-24.5%	-22.9
COc1cc(C(=S)N2CCCC2)ccc1OS(=O)(=O)c1ccc(NC(C)=O)cc1	16.4µM*	20µM*	-24.4%	10µM*	0.0%	-36.2
COc1cc(OC)c(NS(=O)(=O)c2c(C(=O)N3CCCCCC3)c(C)n(C)c2C)cc1Cl	8.0%[46.1 µM]	37.7%	·	·	·	-15.0
CCc1cc([N+](=O)[O-])cc(CC)c1N	10.0%	-22.7%	4.7%[46.1 µM]	11.2µM*	0.6%	-20.2
COc1ccc(OC)c(-c2csc(NC(=O)CSc3ccc(Br)cc3)n2)c1	7.94µM*	0.0%	-37.6%	?	23.5%	-14.7
CC(=NCCc1ccccc1)c1c(O)n(C)c(=O)n(C)c1=O	8.0%[46.1 µM]	-25.8%	-7.7%[46.1 µM]	15.5%	-3.5%	?
